The text below walks through data of PubChem BioAssay (NCATS).

Assay [1] addresses Cytochrome P450 1A2 (Homo sapiens) (UniProt P05177). Put plainly: p450-cyp1a2 (AID 410; calls by dose curve; note: potency is the fitted concentration of half-maximal effect). In a few lines:
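Read-out is luminescence from luciferin produced by CYP1A2 demethylation of Luciferin-ME (100uM, at Km). Detection reagent stopped the 60 min NADPH-dependent reaction; signals were normalized to 57 uM furafylline.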

Assay [2] deals with Glucocorticoid receptor (Homo sapiens) (UniProt P04150). Put plainly: GR-GFP Redistribution (AID 450;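 active = compounds whose dose series gives a full or clear partial fitted curve of increased nuclear translocation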; note: potency is the fitted concentration of half-maximal effect).
Glucocorticoid receptor (Homo sapiens), sequence (P04150 whole entry, looked up): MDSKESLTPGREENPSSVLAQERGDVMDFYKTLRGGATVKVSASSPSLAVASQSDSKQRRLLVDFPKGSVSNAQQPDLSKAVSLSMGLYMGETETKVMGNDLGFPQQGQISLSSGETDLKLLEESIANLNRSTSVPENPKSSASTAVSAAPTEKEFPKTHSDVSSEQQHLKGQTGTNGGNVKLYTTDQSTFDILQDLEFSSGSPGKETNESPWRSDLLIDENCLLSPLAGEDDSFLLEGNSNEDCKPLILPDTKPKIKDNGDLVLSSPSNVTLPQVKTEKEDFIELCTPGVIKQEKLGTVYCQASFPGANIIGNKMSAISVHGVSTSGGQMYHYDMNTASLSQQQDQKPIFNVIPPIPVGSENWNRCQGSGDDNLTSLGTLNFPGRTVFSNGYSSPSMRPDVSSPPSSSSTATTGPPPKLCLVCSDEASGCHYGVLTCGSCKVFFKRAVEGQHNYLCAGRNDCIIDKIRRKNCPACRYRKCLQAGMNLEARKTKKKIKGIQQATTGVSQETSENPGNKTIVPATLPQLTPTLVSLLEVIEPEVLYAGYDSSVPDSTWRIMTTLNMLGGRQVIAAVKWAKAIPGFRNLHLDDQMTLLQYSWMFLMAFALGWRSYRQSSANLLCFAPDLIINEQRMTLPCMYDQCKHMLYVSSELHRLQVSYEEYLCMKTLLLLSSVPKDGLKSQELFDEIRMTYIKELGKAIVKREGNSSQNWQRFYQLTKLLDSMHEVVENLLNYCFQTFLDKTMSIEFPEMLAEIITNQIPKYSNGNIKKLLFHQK
For assay [3] the target is unchanged. The assay can be described thus: GR-EFC Redistribution (AID 451; calls by dose curve; note: potency is the fitted concentration of half-maximal effect). Conditions: CHO-K1 GR-EFC translocation, beta-gal luminescence, 2 h. In a few lines:
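Translocation of GR-ED fusion to nuclear EA restores b-gal, read by luminescence after 1 h room-temperature detection. Engineered CHO-K1 biosensor cells, 1,000/well, exposed 2 h at 37 C to titrations up to 46 uM final.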

Assay [4] deals with Mitogen-activated protein kinase 10 (Mus musculus) (UniProt Q61831). The assay can be described thus: JNK3 AlphaScreen Assay (AID 530; active = well fitted curve in either direction with a large enough effect, not every such curve was filed as active;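 note: kinase came from lysate of stimulated human HepG2 cells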; note: potency is the fitted concentration of half-maximal effect). An outline of the steps:
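Kinase buffer: 20 mM Tris-HCl pH 7.6, 10 mM MgCl2, 1 mM DTT, 0.1 mM Na3VO4, 0.01% Tween-20; ATP 10 uM. Substrate biotin-GST-cJun(1-79), enzyme from activated HepG2 lysates. Detection by Ser73 phospho-antibody AlphaScreen.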
Background: Bead proximity is the source of the signal in Alpha formats.

Assay [5] concerns the target 3',5'-cyclic-AMP phosphodiesterase 4B (Homo sapiens) (UniProt Q07343). Put plainly: qHTS Assay for Inhibitors of PDE-IV (AID 607; active = well fitted activation curve with a large enough effect in the main read-out, with a control signal flat, not every such curve was filed as active; note: potency is the fitted concentration of half-maximal effect). In a few lines: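 ACTOne HEK293 cells carry a modified cAMP-gated CNG channel and express endogenous PDE4; plated 1000 cells/well, compounds up to 22.9 uM final. Membrane-potential dye fluorescence (ex 535/em 590) was read; parental cells received 10 uM forskolin + 100 uM RO 20-1724.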
A general note: Quantitative high-throughput screening tests each substance at several concentrations.

Assay [6] concerns the target Cytochrome P450 2C9 (Homo sapiens) (UniProt P11712). Put plainly: qHTS Assay for Inhibitors and Substrates of Cytochrome P450 2C9 (AID 883). Note: potency is the fitted concentration of half-maximal effect; nearly all actives have a fitted effect of over 60% in size. In a few lines:
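Luminescent read-out of deoxyluciferin hydroxylation, normalized to 57uM sulphaphenazole (AC100). Reaction: 10nM enzyme, 100uM Luciferin-H (equal to KM), 25mM KPO4, 10 min compound preincubation, then 60 min with NADPH regeneration, both at 37C.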

Assay [7] has as its target Cytochrome P450 3A4 (Homo sapiens) (UniProt P08684). Put plainly: qHTS Assay for Inhibitors and Substrates of Cytochrome P450 3A4 (AID 884). Note: potency is the fitted concentration of half-maximal effect; nearly all actives have a fitted effect of over 50% in size. An outline of the steps:
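Luminescent readout of luciferin produced by CYP3A4 (20 nM) dealkylation of Luciferin-PPXE, 25 uM (its KM). NADPH-driven reaction ran 60 min at RT after 10 min compound preincubation; data scaled to 57 uM ketoconazole as 100% inhibition.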

For assay [8] the target is unchanged. Put plainly: qHTS Assay for Activators of Cytochrome P450 3A4 (AID 885). Note: nearly all actives have a fitted effect of over 65% in size. An outline of the steps:
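CYP3A4 activity: Luciferin-PPXE O-dealkylation, 25uM substrate, 200mM KPO4, RT throughout. Read-out is luciferase luminescence; higher values reflect activation.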

For assay [9], the target named is Cytochrome P450 2D6 (Homo sapiens) (UniProt P10635). The assay can be described thus: qHTS Assay for Inhibitors and Substrates of Cytochrome P450 2D6 (AID 891).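 Note: luciferin methyl ether substrate demethylated by CYP2D6 with NADPH regeneration; nearly all actives have a fitted effect of over 60% in size.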 In a few lines:
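Luminescent read-out of luciferin formed by 5 nM human CYP2D6 demethylating 30 uM Luciferin-ME EGE (Km level) over 60 min at room temperature after NADPH regeneration addition. Data normalized to full inhibition by 1.43 uM quinidine.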

Assay [10] deals with DNA dC->dU-editing enzyme APOBEC-3G (Homo sapiens) (UniProt Q9HC16). The assay can be described thus: qHTS for inhibitors of Vif-A3G interactions: Validation (AID 588379). In a few lines: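 Yellow fluorescence (Ex 488, Em 500-530) of Vif-coexpressing HeLa A3G-eYFP cells, scanned by Acumen cytometer, reports blocked A3G degradation. Cells plated at 700/well overnight at 37 deg C before compound addition, then a further overnight compound incubation at 37 deg C.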
DNA dC->dU-editing enzyme APOBEC-3G (Homo sapiens), sequence (Q9HC16 whole entry, looked up): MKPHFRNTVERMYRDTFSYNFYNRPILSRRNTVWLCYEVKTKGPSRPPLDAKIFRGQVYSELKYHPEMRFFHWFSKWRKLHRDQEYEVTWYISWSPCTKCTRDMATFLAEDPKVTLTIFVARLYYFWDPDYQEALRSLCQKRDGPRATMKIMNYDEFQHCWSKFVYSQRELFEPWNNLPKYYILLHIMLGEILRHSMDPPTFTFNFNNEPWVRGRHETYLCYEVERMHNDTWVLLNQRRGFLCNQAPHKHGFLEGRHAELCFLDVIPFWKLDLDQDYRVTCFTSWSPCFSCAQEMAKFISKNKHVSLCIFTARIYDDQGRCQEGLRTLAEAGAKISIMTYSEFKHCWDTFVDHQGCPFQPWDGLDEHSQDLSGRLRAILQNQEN

Assay [11] addresses ATP-dependent 6-phosphofructokinase (Trypanosoma brucei brucei) (UniProt O15648). The assay can be described thus: qHTS Assay to Find Inhibitors of T. brucei phosphofructokinase: hit validation (AID 492961).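 Note: luminescence reports ADP formed as PFK phosphorylates fructose-6-phosphate with ATP.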 An outline of the steps:
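ADP-Glo luminescence read-out of ADP formed by 1.25 nM PFK from 0.1 mM ATP and 0.5 mM F6P (TEA pH 8.0, 45 min, RT). Compounds titrated; activity normalized to no-enzyme and full-enzyme controls.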

The target in assay [12] is Luciferin 4-monooxygenase (Photinus pyralis) (UniProt P08659). The assay can be described thus: Biochemical firefly luciferase enzyme assay for NPC (AID 624030).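 Note: purified P. pyralis luciferase at 10 nM with luciferin and ATP substrate; nearly all actives have a fitted effect of over 70% in size.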 An outline of the steps:
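Direct inhibition of firefly luciferase enzyme (10 nM final, 50 mM Tris Acetate) assessed by luminescence within 5 minutes. Percent activity scaled between DMSO and PTC124 positive control, with concentration-effect curves classified by fit quality and response.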

The nature of assay [13]: S16 Schwann cell PMP22 intronic element firefly luciferase assay (AID 624032). Note: nearly all actives have a fitted effect of over 30% in size. An outline of the steps:
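Luciferase reporter of PMP22 intronic-element expression in stably transfected S16 rat Schwann cells, read by ONE-Glo luminescence after 24 h compound exposure at 37 C. Activity scaled between DMSO (0%) and positive-control PTC124; concentration-effect curves quality-classified.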

A short description of assay [14]: S16 Schwann cell PMP22 intronic element beta-lactamase assay (AID 624044; calls by dose curve; note: nearly all actives have a fitted effect of over 15% in size). Conditions: S16 rat Schwann cells, PMP22 element beta-lactamase FRET, 24 h; ratio activity, negative = inhibition: at 38.3 µM (top of the series). An outline of the steps:
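Beta-lactamase reporter under a PMP22 intronic regulatory element in stable S16 rat Schwann cells; 24 h compound exposure. 460 nm blue signal normalized between DMSO (0%) and potassium clavulanate, with 535 nm FRET tracking viability; curves classed by r2 and response.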

In the next assay the test system is 7G8. The assay can be described thus: qHTS profiling for inhibitors of Plasmodium falciparum proliferation (AID 504749). Note: nearly all actives have a fitted effect of over 60% in size. Note: potency is the fitted concentration of half-maximal effect. Conditions: P. falciparum in erythrocytes, SYBR Green DNA, 72 h; series mostly up to 28.7 µM. An outline of the steps:
(§1)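 In a 72 h erythrocytic culture (37 C, humidified, 5% CO2) at 2.5% hematocrit and 0.3% starting parasitemia, compounds were tested; SYBR Green I in detergent lysis buffer stained parasite DNA overnight.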

Another assay deals with AA1029. Described as above. Conditions: P. falciparum in erythrocytes, SYBR Green DNA, 72 h; series mostly up to 28.7 µM. In a few lines:
as §1

A further assay has as its system ATS95. Described as above. The conditions noted are these: P. falciparum in erythrocytes, SYBR Green DNA, 72 h; series mostly up to 28.7 µM. An outline of the steps:
as §1

A further assay relates to C2A. The assay is described as above. The conditions noted are these: P. falciparum in erythrocytes, SYBR Green DNA, 72 h; series mostly up to 28.7 µM. In a few lines: as §1
Another assay deals with CP252. Described as above. Conditions: P. falciparum in erythrocytes, SYBR Green DNA, 72 h; series mostly up to 28.7 µM. In a few lines:
as §1

The test system of another assay is CP262. The assay is described as above. Conditions: P. falciparum in erythrocytes, SYBR Green DNA, 72 h; series mostly up to 28.7 µM. In a few lines:
as §1

A further assay relates to ECU. The description is as above. Conditions: P. falciparum in erythrocytes, SYBR Green DNA, 72 h; series mostly up to 28.7 µM. An outline of the steps:
as §1

The subject of the next assay is JCK. Described as above. Conditions: P. falciparum in erythrocytes, SYBR Green DNA, 72 h; series mostly up to 28.7 µM. In a few lines:
as §1

Another assay concerns PAD. The description is as above. The conditions noted are these: P. falciparum in erythrocytes, SYBR Green DNA, 72 h; series mostly up to 28.7 µM. An outline of the steps: as §1
The subject of another assay is PC15. Described as above. Conditions: P. falciparum in erythrocytes, SYBR Green DNA, 72 h; series mostly up to 28.7 µM. In a few lines:
as §1

For a further assay, the system named is PC49. The description is as above. The conditions noted are these: P. falciparum in erythrocytes, SYBR Green DNA, 72 h; series mostly up to 28.7 µM. In a few lines:
as §1

The test system of another assay is SC27B. The assay is described as above. The conditions noted are these: P. falciparum in erythrocytes, SYBR Green DNA, 72 h; series mostly up to 28.7 µM. In a few lines: as §1
The subject of the next assay is TAB113. The description is as above. Conditions: P. falciparum in erythrocytes, SYBR Green DNA, 72 h; series mostly up to 28.7 µM. In a few lines:
as §1

The target of assay [15] is Cytochrome P450 2C19 (Homo sapiens) (UniProt P33261). Put plainly: qHTS Assay for Inhibitors and Substrates of Cytochrome P450 2C19 (AID 899). Note: potency is the fitted concentration of half-maximal effect; nearly all actives have a fitted effect of over 60% in size. In a few lines: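 Luminescence readout of luciferin formed from 10uM Luciferin-H EGE (KM level) by 5 nM CYP2C19 in 50mM KPO4. 60 min NADPH-driven reaction at 37C after 10 min compound preincubation; data scaled to 57uM ketoconazole inhibition.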
Cytochrome P450 2C19 (Homo sapiens), sequence (P33261 whole entry, looked up): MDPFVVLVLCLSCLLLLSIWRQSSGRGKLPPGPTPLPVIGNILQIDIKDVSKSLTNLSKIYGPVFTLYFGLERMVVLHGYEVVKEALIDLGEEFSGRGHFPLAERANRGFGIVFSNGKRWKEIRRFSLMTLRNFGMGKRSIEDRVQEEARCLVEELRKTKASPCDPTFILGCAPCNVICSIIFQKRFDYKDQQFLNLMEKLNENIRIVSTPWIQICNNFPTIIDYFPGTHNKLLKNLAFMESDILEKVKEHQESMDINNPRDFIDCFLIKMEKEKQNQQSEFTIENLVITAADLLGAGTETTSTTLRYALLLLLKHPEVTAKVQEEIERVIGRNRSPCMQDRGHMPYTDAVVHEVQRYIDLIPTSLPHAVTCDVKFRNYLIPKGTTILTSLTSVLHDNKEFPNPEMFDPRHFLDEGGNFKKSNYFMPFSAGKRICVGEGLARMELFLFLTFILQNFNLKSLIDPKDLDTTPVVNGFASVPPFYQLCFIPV

Values without a mark were called inactive. Results filed as inconclusive are left out. Activity calls are given as the source filed them. Unless noted, calls come from the whole dose curve; as a rule, active = well fitted curve in the direction sought with a large enough effect; inconclusive = small, poorly fitted or top-dose-only effect, or another doubt; inactive = no such curve, though single readings can be large; an effect the other way counts as inactive or inconclusive.

Cytochrome P450 3A4 (Homo sapiens), sequence (P08684 whole entry, looked up): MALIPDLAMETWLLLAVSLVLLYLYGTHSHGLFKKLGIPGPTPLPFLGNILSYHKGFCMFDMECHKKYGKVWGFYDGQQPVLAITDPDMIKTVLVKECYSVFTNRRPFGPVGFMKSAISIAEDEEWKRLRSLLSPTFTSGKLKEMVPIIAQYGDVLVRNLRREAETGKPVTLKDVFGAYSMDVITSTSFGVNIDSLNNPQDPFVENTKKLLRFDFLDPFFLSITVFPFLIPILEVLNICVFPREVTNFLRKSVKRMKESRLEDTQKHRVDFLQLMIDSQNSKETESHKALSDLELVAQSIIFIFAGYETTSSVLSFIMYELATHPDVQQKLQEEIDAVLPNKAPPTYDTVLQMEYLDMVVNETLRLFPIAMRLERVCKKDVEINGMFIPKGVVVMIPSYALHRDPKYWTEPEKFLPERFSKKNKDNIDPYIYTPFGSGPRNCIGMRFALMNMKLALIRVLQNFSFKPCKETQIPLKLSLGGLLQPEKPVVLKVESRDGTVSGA
Cytochrome P450 2C9 (Homo sapiens), sequence (P11712 whole entry, looked up): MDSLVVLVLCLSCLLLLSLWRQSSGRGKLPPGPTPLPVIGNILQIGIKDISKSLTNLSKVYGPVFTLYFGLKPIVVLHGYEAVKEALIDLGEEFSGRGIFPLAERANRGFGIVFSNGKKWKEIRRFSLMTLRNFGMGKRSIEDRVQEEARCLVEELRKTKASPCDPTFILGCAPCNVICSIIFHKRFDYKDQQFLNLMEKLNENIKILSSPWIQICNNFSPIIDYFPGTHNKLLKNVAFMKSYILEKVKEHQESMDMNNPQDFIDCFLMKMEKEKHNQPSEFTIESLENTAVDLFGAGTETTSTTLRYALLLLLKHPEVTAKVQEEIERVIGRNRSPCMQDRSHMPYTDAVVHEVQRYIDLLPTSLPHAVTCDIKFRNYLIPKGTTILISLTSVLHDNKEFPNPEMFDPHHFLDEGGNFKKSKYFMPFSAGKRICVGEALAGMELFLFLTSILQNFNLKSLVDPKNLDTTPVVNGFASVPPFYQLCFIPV
3',5'-cyclic-AMP phosphodiesterase 4B (Homo sapiens), sequence (Q07343 whole entry, looked up): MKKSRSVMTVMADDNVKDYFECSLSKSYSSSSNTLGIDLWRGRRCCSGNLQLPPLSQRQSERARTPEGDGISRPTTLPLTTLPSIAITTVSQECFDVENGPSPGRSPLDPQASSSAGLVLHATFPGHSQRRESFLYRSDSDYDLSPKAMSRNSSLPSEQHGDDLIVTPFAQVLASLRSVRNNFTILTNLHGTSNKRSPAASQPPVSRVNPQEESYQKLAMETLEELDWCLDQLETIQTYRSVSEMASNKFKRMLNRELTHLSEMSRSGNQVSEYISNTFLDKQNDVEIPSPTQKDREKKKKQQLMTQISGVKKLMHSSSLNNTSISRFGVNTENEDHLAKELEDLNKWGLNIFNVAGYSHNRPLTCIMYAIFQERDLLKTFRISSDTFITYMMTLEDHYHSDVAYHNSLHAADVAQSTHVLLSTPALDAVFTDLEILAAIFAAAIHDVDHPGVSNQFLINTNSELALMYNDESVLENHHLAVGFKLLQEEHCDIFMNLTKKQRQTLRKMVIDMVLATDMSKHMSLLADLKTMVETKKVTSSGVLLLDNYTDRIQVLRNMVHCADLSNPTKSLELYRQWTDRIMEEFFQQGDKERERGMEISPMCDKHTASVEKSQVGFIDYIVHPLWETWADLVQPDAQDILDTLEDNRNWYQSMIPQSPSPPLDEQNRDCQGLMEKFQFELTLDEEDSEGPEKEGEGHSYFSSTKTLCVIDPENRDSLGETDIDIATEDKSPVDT
Cytochrome P450 1A2 (Homo sapiens), sequence (P05177 whole entry, looked up): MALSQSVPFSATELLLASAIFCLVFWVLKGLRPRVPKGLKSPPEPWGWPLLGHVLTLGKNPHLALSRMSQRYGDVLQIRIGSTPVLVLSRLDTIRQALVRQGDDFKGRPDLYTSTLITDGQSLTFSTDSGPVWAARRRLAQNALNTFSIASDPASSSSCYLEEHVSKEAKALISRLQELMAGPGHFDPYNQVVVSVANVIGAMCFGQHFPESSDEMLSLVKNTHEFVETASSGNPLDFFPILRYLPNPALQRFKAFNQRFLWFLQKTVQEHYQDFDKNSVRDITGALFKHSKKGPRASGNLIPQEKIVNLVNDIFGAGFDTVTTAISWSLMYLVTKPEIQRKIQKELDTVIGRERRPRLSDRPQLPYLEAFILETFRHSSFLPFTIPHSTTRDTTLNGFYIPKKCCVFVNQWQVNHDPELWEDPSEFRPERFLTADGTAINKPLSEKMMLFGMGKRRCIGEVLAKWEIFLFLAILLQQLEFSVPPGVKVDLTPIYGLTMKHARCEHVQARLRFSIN
Cytochrome P450 2D6 (Homo sapiens), sequence (P10635 whole entry, looked up): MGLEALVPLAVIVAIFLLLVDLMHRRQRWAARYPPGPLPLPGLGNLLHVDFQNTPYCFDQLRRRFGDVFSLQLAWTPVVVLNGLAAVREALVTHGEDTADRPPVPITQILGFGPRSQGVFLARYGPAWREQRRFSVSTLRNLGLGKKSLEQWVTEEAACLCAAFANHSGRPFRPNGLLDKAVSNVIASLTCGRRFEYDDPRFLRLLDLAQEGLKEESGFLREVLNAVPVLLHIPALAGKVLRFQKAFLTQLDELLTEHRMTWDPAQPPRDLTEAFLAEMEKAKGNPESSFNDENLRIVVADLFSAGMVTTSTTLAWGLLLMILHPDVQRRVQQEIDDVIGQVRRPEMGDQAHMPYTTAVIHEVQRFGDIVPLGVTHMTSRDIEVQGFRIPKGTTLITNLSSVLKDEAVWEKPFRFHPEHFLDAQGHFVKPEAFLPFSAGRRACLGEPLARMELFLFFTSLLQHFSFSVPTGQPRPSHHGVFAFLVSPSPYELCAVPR
ATP-dependent 6-phosphofructokinase (Trypanosoma brucei brucei), sequence (O15648 whole entry, looked up): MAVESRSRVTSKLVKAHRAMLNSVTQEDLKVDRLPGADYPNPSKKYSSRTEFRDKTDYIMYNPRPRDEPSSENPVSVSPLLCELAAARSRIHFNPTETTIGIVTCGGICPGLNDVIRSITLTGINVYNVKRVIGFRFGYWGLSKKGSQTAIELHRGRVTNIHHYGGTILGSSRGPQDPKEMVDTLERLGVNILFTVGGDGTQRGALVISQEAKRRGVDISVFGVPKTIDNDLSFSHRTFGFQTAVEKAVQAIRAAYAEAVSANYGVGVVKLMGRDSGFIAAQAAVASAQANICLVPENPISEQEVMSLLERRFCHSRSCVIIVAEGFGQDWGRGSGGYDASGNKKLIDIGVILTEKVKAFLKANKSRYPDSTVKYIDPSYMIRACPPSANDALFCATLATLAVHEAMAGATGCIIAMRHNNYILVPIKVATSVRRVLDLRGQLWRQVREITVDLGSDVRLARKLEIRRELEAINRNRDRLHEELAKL

For `O=c1cc(-c2ccc(O)cc2O)oc2ccccc12`, the Potency is 1.26 µM (active) in assay [1]; above 46 µM in [2]; above 46 µM in assay [3]; 5.01 µM (active) in assay [6]; 3.16 µM (active) in assay [7]. In addition, the Potency entry in assay [4], in assay [5], in assay [8] and in assay [9] was “inactive” each time. Also, in assay [10], the molecule was called inactive.

Consider `C=C1C(=O)O[C@H]2C[C@@]3(C)CCCC(=C)[C@@H]3C[C@H]12`, for which the Potency is 20 µM (active) in assay [1], above 46 µM in assay [2], above 46 µM in [3] and 7.55 µM (active) in assay [5]. In assay [4], the Potency result is “inactive”.

As to `CNc1cc(OC)c(C(=O)N[C@@H]2CCN(Cc3ccccc3)[C@H]2C)cc1Cl`, the Potency in assay [1] was 31.6 µM (active); in [2], above 46 µM; in assay [3], above 46 µM; in the assay on 7G8 it was 6.31 µM (active); with AA1029, 14.1 µM (active). Besides, the Potency result (in [4]; in assay [11]; in [12]; in assay [13]; in assay [14]; in the assay with ATS95) was “inactive” each time. The Potency entry with C2A, in the assay with CP252, in the assay with CP262, with ECU, in the assay with JCK and with PAD was “inactive” in each case. The Potency entry in the assay with PC15, with PC49, in the assay with SC27B and in the assay on TAB113 was “inactive” in each case. The molecule was called inactive in assay [10].

Take `COc1ccc2c(=O)cc(-c3ccccc3)oc2c1O`: the Potency is 0.0158 µM (active) in assay [1], above 46 µM in [2], above 46 µM in [3] and 15.8 µM (active) in assay [6]. Moreover, the Potency result in assay [4], in [5], in assay [8] and in assay [9] was “inactive” each time. In addition, the molecule was classed as inactive in assay [10].

Take `O=c1cc(-c2ccccc2O)oc2cc(O)cc(O)c12`: the Potency in [1] is 0.251 µM (active); in assay [2] it was above 46 µM; in assay [3] it was above 46 µM; in [6] it was 5.01 µM (active); in [7] it was 3.98 µM (active); in [15], 3.98 µM (active). Also, the Potency entry in [4], in assay [5] and in assay [8] was “inactive” in each case. For the same molecule, the result in assay [10] was inactive.

For `COc1cccc2oc(-c3ccc(O)cc3)cc(=O)c12`, the Potency in [1] was 0.398 µM (active); in [2], above 46 µM; in [3] it was above 46 µM; in [6] it was 12.6 µM (active); in assay [7], 15.8 µM (active); in assay [15], 10 µM (active). Moreover, the Potency entry in assay [4] and in assay [8] was “inactive” throughout. Further, in [10], the outcome was inactive.

Consider `O=c1cc(-c2cccc(O)c2O)oc2ccccc12`, for which the Potency is 1 µM (active) in assay [1]; above 46 µM in assay [2]; above 46 µM in [3]; 3.98 µM (active) in assay [4]; 12.6 µM (active) in [6]. The Potency entry in [5] and in [8] was “inactive” in each case. Also, the result in assay [10] was inactive.
